Where “and” joins values, the source holds several entries; their conditions need not be identical. Identical values can stand only once. The whole screen tested about 6,400 compounds, of which about 610 (9.5%) were called active. Cut-off read from the data, not from the text of the source: active = activity change below about -70%; inconclusive = no clear call, values can overlap the other calls; inactive = above that. What follows is part of a selection rich in actives, with near analogues and random picks from the rest. Where a structure was tested more than once in an assay, its records may differ in their call.

The record followed here is PubChem BioAssay AID1259421 (Broad Institute, 2018).

This assay can be described thus: T. gondii ME49Luc in HeLa cells, luciferase assay, 72 h, no IFN-y (AID 1259421). The following applies: stronger effect = lower value, concentration not given here.
For the molecule `COc1cc2ncnc(Nc3ccc(F)c(Cl)c3)c2cc1OCCCN1CCOCC1`, the activity change, negative = inhibition is 15.9% (inactive).

Take `CC[C@@H](C(=O)O)C1CC[C@H](C)C([C@@H](C)[C@H](O)[C@H](C)C(=O)[C@H](CC)C2O[C@]3(C=C[C@@H](O)[C@]4(CC[C@@](C)(C5CC[C@](O)(CC)[C@H](C)O5)O4)O3)[C@H](C)C[C@@H]2C)O1` (some centres not stated): the activity change, negative = inhibition is -72.7% (active) and -80.8% (active).

In the case of `O=C1[C@@H](Cc2ccc(O)cc2)N2C(=O)CCN(C(=O)NCc3ccccc3)[C@H]2CN1Cc1cccc2ccccc12`, the activity change, negative = inhibition is 1.58% (inactive).

Take `Cc1cc(/C=C/C#N)cc(C)c1Nc1ccnc(Nc2ccc(C#N)cc2)n1`: the activity change, negative = inhibition is 17.7% (inactive).

Turning to `O=S(=O)(NCCNC/C=C/c1ccc(Br)cc1)c1cccc2cnccc12`, the activity change, negative = inhibition is 4.5% (inactive) and -8.12% (inactive).

Consider `CC1(C)Oc2ccc(C#N)cc2[C@H](N2CCCC2=O)[C@H]1O` (racemic), for which the activity change, negative = inhibition was 17% (inactive).

Take `CCC(C)C(=O)OC1CC(C)C=C2C=CC(C)C(CCC(O)CC(O)CC(=O)O)C21` (configuration not stated): the activity change, negative = inhibition is 7.4% (inactive).

Consider `C=C1/C(=C\C=C2/CCC[C@]3(C)[C@@H]([C@H](C)CC[C@@H](O)C(C)C)CC[C@@H]23)C[C@@H](O)C[C@@H]1O`, for which the activity change, negative = inhibition is 3.62% (inactive).

For the molecule `CN[C@@H]1C(OC2[C@H](O[C@H]3[C@H](O)[C@@H](O)[C@H](N=C(N)N)[C@@H](O)[C@@H]3N=C(N)N)OC(C)[C@]2(O)CO)OC(CO)C(O)C1O` (some centres not stated), the activity change, negative = inhibition is 3.82% (inactive).

For `O=C(O)/C=C/c1ccc(Cn2ccnc2)cc1`, the activity change, negative = inhibition is -0.196% (inactive) and 8.1% (inactive).

Take `CNCCCCOc1ccccc1Cc1ccccc1`: the activity change, negative = inhibition was 17.6% (inactive) and 22% (inactive).

Take `O=C(/C=C/c1ccccc1)c1ccc(O)cc1`: the activity change, negative = inhibition was -8.89% (inactive).

Turning to `O=C(CCCCCN1C(=O)c2cccc3cccc(c23)C1=O)NO`, the activity change, negative = inhibition was -90.6% (active).

For the molecule `O=C1OC(=O)C2C3CCC(O3)C12` (configuration not stated), the activity change, negative = inhibition is -85.1% (active).

Turning to `COC(=O)Nc1nc2ccc(SC(C)C)cc2[nH]1`, the activity change, negative = inhibition was -47% (inactive) and -32.6% (inactive).

As for `O=C(NS(=O)(=O)c1ccc(Br)s1)c1ccc(Cl)cc1Cl`, the activity change, negative = inhibition was 15.3% (inactive).

`CC(C)(C)CC(C)(C)c1ccc(OCCOCC[N+](C)(C)Cc2ccccc2)cc1`: the activity change, negative = inhibition is -84.1% (active) and 4.83% (inactive).

As to `Cc1nnc(SCC2=C(C(=O)O)N3C(=O)[C@@H](N)[C@H]3SC2)s1`, the activity change, negative = inhibition is 2.53% (inactive).

With `Cc1cc(=O)oc2c(C=O)c(O)ccc12`, the activity change, negative = inhibition was 16.5% (inactive).

With `Cc1sc[n+](CC(=O)c2ccccc2)c1C`, the activity change, negative = inhibition is 60.9% (inactive).

On to `CC(NC(=O)Cc1cc(F)cc(F)c1)C(=O)NC(C(=O)OC(C)(C)C)c1ccccc1` (configuration not stated), for which the activity change, negative = inhibition is 5.05% (inactive).

For `CC(C)=CCC[C@](C)(O)[C@H]1CC[C@]2(C)[C@@H]1[C@H](O)C[C@@H]1[C@@]3(C)CC[C@H](O)C(C)(C)[C@@H]3[C@@H](O)C[C@]12C`, the activity change, negative = inhibition was 8.14% (inactive).

Turning to `CN(CCOc1ccc(NS(C)(=O)=O)cc1)CCc1ccc(NS(C)(=O)=O)cc1`, the activity change, negative = inhibition is -7.15% (inactive) and -5.58% (inactive).

As to `OCCNCCCOc1cccc(Cl)c1Cl`, the activity change, negative = inhibition is -43.4% (inactive) and 19.3% (inactive).

As for `CCCC1OC2CC3C4CCC5=CC(=O)C=CC5(C)C4C(O)CC3(C)C2(C(=O)CO)O1` (configuration not stated), the activity change, negative = inhibition was -4.58% (inactive).

Regarding `C[C@H]1CC2C3CCC4=CC(=O)C=C[C@]4(C)[C@@]3(F)[C@@H](O)C[C@]2(C)[C@@]1(O)C(=O)COP(=O)(O)O` (some centres not stated), the activity change, negative = inhibition was -6.5% (inactive).

As for `CC(C)ON([C@@H](C(=O)NO)C(C)C)S(=O)(=O)c1ccc(-c2ccccc2)cc1`, the activity change, negative = inhibition is -87.2% (active).

As to `CCN(CC)CC(=O)Oc1ccc(NC(C)=O)cc1`, the activity change, negative = inhibition is 7.5% (inactive).

On to `CC(=O)OCC(=O)[C@@]1(O)CCC2C3C[C@H](C)C4=CC(=O)C=CC4(C)C3[C@@H](O)CC21C` (some centres not stated), for which the activity change, negative = inhibition is -6.72% (inactive).

For the molecule `COc1cc(/C=C(/C#N)C(N)=O)cc(CSc2nc3ccccc3s2)c1O`, the activity change, negative = inhibition is 0.785% (inactive).

For `COc1cc2c(Nc3ccc(NC(=O)c4ccccc4)cc3)ncnc2cc1OCCCN1CCOCC1`, the activity change, negative = inhibition was -50.7% (inactive) and -23.3% (inactive).

Take `CCS(=O)(=O)Nc1ccc2[nH]c(O)c(C(=Nc3ccc(CN4CCCCC4)cc3)c3ccccc3)c2c1`: the activity change, negative = inhibition was -88% (active).

As to `C[N+]1(C)C2CC(OC(=O)[C@@H](CO)c3ccccc3)CC1C1OC12` (some centres not stated), the activity change, negative = inhibition was 4.33% (inactive) and 10.7% (inactive).

In the case of `CN(C)c1ccc(O)c2c1C[C@H]1C[C@H]3[C@H](N(C)C)C(=O)C(C(N)=O)C(=O)[C@@]3(O)C(=O)C1C2=O` (some centres not stated), the activity change, negative = inhibition was -2.37% (inactive) and -2.12% (inactive).

With `COc1cnc(-n2cnc(C)n2)c2[nH]cc(C(=O)C(=O)N3CCN(C(=O)c4ccccc4)CC3)c12`, the activity change, negative = inhibition was 22.1% (inactive).

With `CCCCC(CC)CN=C(N)NC(N)=NCCCCCCN=C(N)NC(N)=NCC(CC)CCCC` (configuration not stated), the activity change, negative = inhibition is -87.6% (active).

For the molecule `OCc1c[nH]c2ccccc12`, the activity change, negative = inhibition was 2.87% (inactive) and 57.8% (inactive).

As to `Cc1cccc(C)c1NC(=O)/N=C1/CCCN1C`, the activity change, negative = inhibition was 6.63% (inactive).

Regarding `C=C1/C(=C\C=C2\CCC[C@]3(C)[C@@H]([C@H](C)CCCC(C)C)CC[C@@H]23)C[C@@H](O)C[C@@H]1O`, the activity change, negative = inhibition was -54.9% (inactive).

`C[C@H](CCC(=O)O)[C@H]1CCC2C3C(=O)CC4CC(=O)CC[C@]4(C)C3CC(=O)[C@@]21C` (some centres not stated): the activity change, negative = inhibition was 8.53% (inactive) and 10.4% (inactive).

For `CCOC(=O)[C@@H](N)Cc1ccc(-c2cc(O[C@H](c3ccc(Cl)cc3-n3ccc(C)n3)C(F)(F)F)nc(N)n2)cc1`, the activity change, negative = inhibition was -85% (active).

As to `CC(C)S(=O)(=O)NC[C@H](C)c1ccc(-c2ccc(CCNS(C)(=O)=O)cc2)cc1`, the activity change, negative = inhibition is 8.52% (inactive).

In the case of `CC(=O)O[C@]1(C(C)=O)CC[C@H]2[C@@H]3C=C(C)C4=CC(=O)CC[C@@H]4[C@H]3CC[C@@]21C`, the activity change, negative = inhibition is 8.45% (inactive).

Consider `CN(C)CC/C=C1/c2ccccc2Sc2ccc(Cl)cc21`, for which the activity change, negative = inhibition is -62.1% (inactive) and 35.6% (inactive).

On to `CC1=CC(=O)c2ccccc2C1=O`, for which the activity change, negative = inhibition was 2.88% (inactive) and 20.5% (inactive).

For `COC(=O)Nc1ccc(-c2nc(N3CCOCC3)c3cnn(C4CCN(C(=O)OC)CC4)c3n2)cc1`, the activity change, negative = inhibition was 21.2% (inactive).

Consider `CC(=O)O[C@]1(C(C)=O)CCC2C3C=C(Cl)C4=CC(=O)CC[C@]4(C)C3CC[C@@]21C` (some centres not stated), for which the activity change, negative = inhibition was 2.15% (inactive) and -3.18% (inactive).

With `O=C(O)c1ccc(Nc2ncc3c(n2)-c2ccc(Cl)cc2C(c2c(F)cccc2F)=NC3)cc1`, the activity change, negative = inhibition is -36.4% (inactive).

Consider `CCCCCCCCCCC(CO)CCCCCCCC` (configuration not stated), for which the activity change, negative = inhibition is 7.89% (inactive).

For the molecule `C#C[C@]1(OC(C)=O)CCC2C3CCC4=C/C(=N/O)CCC4C3CC[C@@]21CC` (some centres not stated), the activity change, negative = inhibition was -84.7% (active).

In the case of `Cc1cccc(/C=C/c2ccccc2)n1`, the activity change, negative = inhibition was 35.7% (inactive).

Regarding `CCN(Cc1cccc(S(=O)(=O)O)c1)c1cccc(C(=C2C=CC(=[N+](CC)Cc3cccc(S(=O)(=O)O)c3)C=C2)c2ccc(O)cc2S(=O)(=O)O)c1`, the activity change, negative = inhibition was -44.9% (inactive).

For `O=c1[nH]cc(F)c(=O)[nH]1`, the activity change, negative = inhibition was -79.7% (active) and -73.9% (active).

Turning to `O=C(O)c1cccnc1Nc1cccc(C(F)(F)F)c1`, the activity change, negative = inhibition is 5.33% (inactive) and 7.04% (inactive).

With `CCCCCCCCCCCC1C(=O)C(=O)CC(=O)C1=O`, the activity change, negative = inhibition is -89.4% (active) and -2.92% (inactive).

With `Cc1occc(=O)c1O`, the activity change, negative = inhibition is -2.72% (inactive).

For the molecule `Cc1nnc(-c2ccc3occ(-c4ccc(S(C)=O)cc4)c3c2)o1` (configuration not stated), the activity change, negative = inhibition was 1.22% (inactive).

`N#C/C(=C/c1ccc(O)c(O)c1)C(=O)OCCc1cccs1`: the activity change, negative = inhibition is 11.8% (inactive).

For the molecule `Cc1ccc2c(c1)C(=O)C1(O)CCN(c3ccccc3)C1=N2` (configuration not stated), the activity change, negative = inhibition was 12.8% (inactive).

On to `C/C=C/C(=O)N(CC)c1ccccc1C`, for which the activity change, negative = inhibition is 14.6% (inactive) and 5.26% (inactive).

As for `C=CC(=O)N1CCCCC1`, the activity change, negative = inhibition was 4.09% (inactive).

Regarding `C#CC1(OCC(O)CN2CCN(c3cccc(C(F)(F)F)c3)CC2)CCCCC1` (configuration not stated), the activity change, negative = inhibition is -34.5% (inactive).

As for `C=C1CC[C@H](O)C/C1=C/C=C1\CCC[C@]2(C)[C@@H]([C@H](C)CCCC(C)C)CC[C@@H]12`, the activity change, negative = inhibition was -78.3% (active).

Turning to `O=C(N[C@@H](CO)[C@H](O)c1ccc([N+](=O)[O-])cc1)C(Cl)Cl`, the activity change, negative = inhibition was 5.04% (inactive).

`N#CC(c1ccnc(OCc2ccc(CN3CCOCC3)cc2)n1)c1nc2ccccc2s1` (configuration not stated): the activity change, negative = inhibition was -29.2% (inactive).

As for `Cc1cc(N2CCN([C@@H]3CN[C@H](C(=O)N4CCSC4)C3)CC2)n(-c2ccccc2)n1`, the activity change, negative = inhibition is -3% (inactive).

On to `C#C[C@]1(O)CC[C@H]2[C@@H]3CCC4=CC(=O)CC[C@@H]4[C@H]3CC[C@@]21C`, for which the activity change, negative = inhibition is -67.2% (inactive).

On to `O=C(O)C1(Cc2cccc(Nc3nccs3)n2)CCC(Oc2cccc(Cl)c2F)CC1` (configuration not stated), for which the activity change, negative = inhibition is -34% (inactive).

For `CC(C)(C)/[N+]([O-])=C/c1ccc(S(=O)(=O)O)cc1S(=O)(=O)O`, the activity change, negative = inhibition was 8.6% (inactive).

Regarding `COc1cc([C@@H]2c3cc4c(cc3[C@H](O)[C@H]3COC(=O)[C@@H]23)OCO4)cc(OC)c1OC`, the activity change, negative = inhibition was -71% (active).

On to `CC(=O)OC1CCC2C3CCc4cc(O)ccc4C3CCC12C` (configuration not stated), for which the activity change, negative = inhibition was 1.9% (inactive).

In the case of `C#C[C@]1(O)CC[C@H]2[C@@H]3CCC4=CC(=O)CC[C@@H]4C3CC[C@@]21CC` (some centres not stated), the activity change, negative = inhibition was -83.6% (active).

On to `Cc1cn([C@H]2O[C@@H](CO)[C@H](O)[C@@H]2F)c(=O)[nH]c1=O`, for which the activity change, negative = inhibition was 14.2% (inactive).

As for `CCCCCCCCc1ccc(-c2ccc(C(=O)O)cc2)cc1`, the activity change, negative = inhibition is 18% (inactive).

For the molecule `COc1ccc(CN(CCN(C)C)c2ccccn2)cc1`, the activity change, negative = inhibition is 18% (inactive) and 6.75% (inactive).

As for `O=C(O)CCC(=O)O`, the activity change, negative = inhibition was -23.1% (inactive).

In the case of `NCCCC(N)(C(=O)O)C(F)F` (configuration not stated), the activity change, negative = inhibition was 7.14% (inactive).

With `COc1cc2nccc(Oc3ccc(NC(=O)NC4CC4)c(Cl)c3)c2cc1C(N)=O`, the activity change, negative = inhibition was 6.94% (inactive) and -7.61% (inactive).

As to `CN1CCc2cc3c(cc2C(=O)Cc2ccc4c(c2C1)OCO4)OCO3`, the activity change, negative = inhibition is 7.67% (inactive).

Regarding `CC(=O)OCC(=O)[C@H]1CCC2C3CC=C4C[C@@H](O)CC[C@]4(C)C3CC[C@@]21C` (some centres not stated), the activity change, negative = inhibition was 7.77% (inactive).

As for `O=C(O[C@@H]1Cc2c(O)cc(O)cc2O[C@@H]1c1ccc(O)c(O)c1)c1cc(O)c(O)c(O)c1`, the activity change, negative = inhibition is -0.0246% (inactive).

`CCc1nc(-c2cccc(C)c2)c(-c2ccnc(NC(=O)c3ccccc3)c2)s1`: the activity change, negative = inhibition is -91.2% (active).
